# PubChem BioAssay (NCI)
# Compounds without any hit were thinned out: in the full panel of roughly 83,000, 20% have a hit.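 In brief: 96-well plates, 48 h treatment, single concentration, percent growth endpoint.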 A number with no mark means an inactive call. Activity calls are given as the source filed them. Rule for the calls: active = growth percent below 10; inactive = the rest.
# System: OVCAR-4 ovarian
# Assay: NCI-60 one-dose screen, 48 h (100 = growth as untreated, 0 = no growth, -100 = all killed)
# Details: 10 µM
row,SMILES,growth
1,O=C(Nc1cccc(F)c1)c1cc(=O)[nH]c2cc(Br)ccc12,70.6%
2,COc1ccc(-c2cc(-c3ccc(Cl)cc3)nc(NCCCCNc3ccnc4cc(Cl)ccc34)n2)cc1,73.3%
3,CCCSc1nc(N)nc2nc[nH]c12,114%
4,CCN(CC)c1ccc2cc(NC(=O)OCCNC(=O)CCNC(=O)[C@H](CC(C)C)NC(=O)C(C)(C)NC(=O)C(C)(C)NC(=O)[C@H](CC(C)C)NC(=O)CCNC(=O)C(C)(C)NC(=O)[C@H](CC(C)C)NC(=O)CCNC(=O)[C@@](C)(CC)NC(=O)[C@H](C)NC(=O)CCNC(=O)C(C)(C)NC(=O)[C@H](C)NC(=O)[C@@H]3CCCN3C(=O)[C@@](C)(CC)NC(=O)[C@H](Cc3ccccc3)NC(=O)C3CCCN3C(=O)C(C)(C)NC(=O)C3CCCN3C(=O)C(C)(C)NC(C)=O)c(=O)oc2c1 (stereo not given in full),-94.9% (active)
5,CC[C@@](C)(NC(=O)[C@H](C)NC(=O)CCNC(=O)C(C)(C)NC(=O)[C@H](C)NC(=O)[C@@H]1CCCN1C(=O)[C@@](C)(CC)NC(=O)[C@H](Cc1ccccc1)NC(=O)C1CCCN1C(=O)C(C)(C)NC(=O)C1CCCN1C(=O)C(C)(C)NC(C)=O)C(=O)NCCC(=O)N[C@@H](CC(C)C)C(=O)NC(C)(C)C(=O)NCCC(=O)N[C@@H](CC(C)C)C(=O)NC(C)(C)C(=O)NC(C)(C)C(=O)N[C@@H](CC(C)C)C(=O)NCCC(=O)NCO (stereo not given in full),-96.5% (active)
6,C#C[C@]1(O)CC[C@H]2[C@@H]3CC=C4c5nc(Nc6ncccn6)sc5CC[C@]4(C)[C@H]3CC[C@@]21C,67.9%
7,CC(C)(C)c1cc(C(=O)N2CCC(C(=O)NCCN)CC2)cc(C(C)(C)C)c1,105%
8,CCOC(=O)/C(C#N)=C(\C)CCc1ccccc1,58.9%
9,O=C(O)c1cccc(CN2CCN(c3cc4c(cc3F)c(=O)c(C(=O)O)cn4C3CC3)CC2)c1O,114%
10,O=C(NCCCNC(=O)OCc1ccc2c(Br)cc(Br)c(O)c2n1)OCc1ccc2c(Br)cc(Br)c(O)c2n1,-77.6% (active)
11,C[N+](C)(C)c1ncnc2[n-]cnc12,105%
12,O=S(=O)(c1ccc(N/N=C\c2ccccc2Cl)cc1)c1ccc(N/N=C/c2ccccc2Cl)cc1,84.1%
13,CCCOc1ccc(-c2nc(-c3ccc(N)cc3)cs2)cc1,100%
14,O=C(NCc1ccc(Cn2c(=O)sn(-c3ccccc3)c2=O)cc1)OCc1ccc2c(Br)cc(Br)c(O)c2n1,-52.9% (active)
15,N#CCCc1c[nH]c2ccccc12,93%
16,C=CCCCCCCCCC(=O)OC(C)C,112%
17,Cc1cccc(/C=C2\N=C(c3ccccc3)N(c3ccc(S(N)(=O)=O)cc3)C2=O)c1,77.1%
18,CCOC(=O)COc1c(C)cc(SSc2cc(C)c(OCC(=O)OCC)c(C)c2)cc1C,93.1%
19,Nc1nc(Nc2ccccc2)c2ncn(Cc3cc4c(cc3Br)OCO4)c2n1,40.6%
20,CCOC(=O)c1c[nH]n2c(=S)ncnc12,101%
21,O=[N+]([O-])c1cc(CCl)ccc1OCCBr,97%
22,O=C1COCCN1c1ccc(Nc2nc(Cl)nc(N3CCOCC3)n2)cc1,102%
23,O=C(OCc1ccc2c(Cl)cc(Cl)c(O)c2n1)N1CCNCC1,23.4%
24,Cc1ccc(S(=O)(=O)NCCCNc2nccc(-c3c(-c4cccc(F)c4)nc4occn34)n2)cc1,73.4%
25,Cn1cc(-c2noc(-c3cn(C)c4ncccc34)n2)c2cc(Cl)ccc21,98.3%
26,CC(C)CSc1ncnc2nc[nH]c12,100%

# System: SK-OV-3 ovarian
# Assay: as above
# Details: 10 µM unless noted
row,SMILES,growth
1,O=C(Nc1cccc(F)c1)c1cc(=O)[nH]c2cc(Br)ccc12,51.8%
2,COC(=O)[C@]12CCC(C)(C)C[C@H]1C1=CC[C@@H]3[C@@]4(C)C/C(=C/c5cccnc5)C(=O)C(C)(C)[C@@H]4CC[C@@]3(C)[C@]1(C)CC2,7.52% [100 µM] (active)
3,N#C/C(C(=O)c1ccccc1)=C1/C(=O)Nc2ccc(Br)cc21,85.7%
4,C=C(C)[C@@H]1CC[C@]2(C(=O)N3CCN(C)CC3)CC[C@]3(C)[C@H](CC[C@@H]4[C@@]5(C)C/C(=C/c6ccncc6)[C@H](O)C(C)(C)[C@@H]5CC[C@]43C)[C@@H]12,0.185% [100 µM] (active)
5,CCOC(=O)/C(C#N)=C(\C)CCc1ccccc1,125%
6,COc1ccc2c3ccnc(C(F)(F)F)c3n(CCCCN)c2c1,53.3%
7,O=C(O)c1cccc(CN2CCN(c3cc4c(cc3F)c(=O)c(C(=O)O)cn4C3CC3)CC2)c1O,101%
8,CCN(CC)c1ccc2cc(C(Nc3ccc(Br)c(C(F)(F)F)c3)c3nnnn3C(C)(C)C)c(=O)oc2c1 (stereo not given),84.7%
9,O=C(NCCCNC(=O)OCc1ccc2c(Br)cc(Br)c(O)c2n1)OCc1ccc2c(Br)cc(Br)c(O)c2n1,20.2%
10,C[N+](C)(C)c1ncnc2[n-]cnc12,98.7%
11,O=S(=O)(c1ccc(N/N=C\c2ccccc2Cl)cc1)c1ccc(N/N=C/c2ccccc2Cl)cc1,98%
12,CCCOc1ccc(-c2nc(-c3ccc(N)cc3)cs2)cc1,105%
13,O=C(NCc1ccc(Cn2c(=O)sn(-c3ccccc3)c2=O)cc1)OCc1ccc2c(Br)cc(Br)c(O)c2n1,55.2%
14,N#CCCc1c[nH]c2ccccc12,88.9%
15,C=CCCCCCCCCC(=O)OC(C)C,102%
16,COc1cc2c(cc1OCCCCCOc1ccc(-n3c(C)nc4ccccc4c3=O)cc1)N=C[C@@H]1CCCN1C2=O,-0.258% (active)
17,Cc1cccc(/C=C2\N=C(c3ccccc3)N(c3ccc(S(N)(=O)=O)cc3)C2=O)c1,98.8%
18,Clc1ccc(/C=N/Nc2nc3ccccc3s2)c(Cl)c1,74%
19,CCOC(=O)COc1c(C)cc(SSc2cc(C)c(OCC(=O)OCC)c(C)c2)cc1C,106%
20,Nc1nc(Nc2ccccc2)c2ncn(Cc3cc4c(cc3Br)OCO4)c2n1,11.5%
21,CCOC(=O)c1c[nH]n2c(=S)ncnc12,103%
22,CC1(C)CC[C@]2(C(N)=O)CC[C@]3(C)C(=CC[C@@H]4[C@@]5(C)C/C(=C/c6cccnc6)C(=O)C(C)(C)[C@@H]5CC[C@]43C)[C@@H]2C1,6.72% [100 µM] (active)
23,O=[N+]([O-])c1cc(CCl)ccc1OCCBr,102%
24,O=C(OCc1ccc2c(Cl)cc(Cl)c(O)c2n1)N1CCNCC1,40.9%
25,Cc1ccc(S(=O)(=O)NCCCNc2nccc(-c3c(-c4cccc(F)c4)nc4occn34)n2)cc1,68.3%
26,COc1cc(Cl)cc(-c2nn(C(=O)NS(=O)(=O)c3ccccc3)cc2-c2ccncc2)c1,83.2%
27,Cn1cc(-c2noc(-c3cn(C)c4ncccc34)n2)c2cc(Cl)ccc21,89%
28,Cc1cnc([C@]23CC[C@@H](C)[C@H](C)[C@H]2C2=CC[C@@H]4[C@@]5(C)Cc6c([nH]c7ccccc67)C(C)(C)[C@@H]5CC[C@@]4(C)[C@]2(C)CC3)o1,73.9% [100 µM]
29,CC1(C)CC[C@]2(C(=O)O)CC[C@]3(C)C(=CC[C@@H]4[C@@]5(C)C/C(=C/c6ccco6)C(=O)C(C)(C)[C@@H]5CC[C@]43C)[C@@H]2C1,0.149% [100 µM] (active)
